target: AMP-activated protein kinase, AMPK (Homo sapiens) (UniProt P54646+O43741+P54619+Q9UGJ0+Q9Y478+Q13131+Q9UGI9); test: AMP-dependent Kinase enzyme assay. An in vitro enzyme assay that detects ADP turnover that is directly proportional to AMPK activity. This uses naive AMPK that is activated during the assay with MK-8722; format: functional; parameters: scale not given: direction of the effect not stated beside the values; settings: 30 µM

SMILES	Percent Effect
COc1nccc(N2CC[C@@H](N3CCCCCC3)[C@H](O)C2)c1C#N	-1.86%
CCc1nnc(Nc2cc(C)nc(C3CN(C(=O)C(C)C)CCO3)c2)s1 (stereo not given)	-1.78%
CC(C)c1noc(C(C)N2CCN(Cc3noc(C4CC4)n3)CC2)n1 (stereo not given)	-0.511%
CCc1ncc(C(=O)NCCN2CCNC2=O)cn1	0.385%
CC(NCc1cnc(N2CCN(C)CC2)nc1)c1ccc(F)cc1 (stereo not given)	-1.25%
CN(CCc1ccncc1)Cc1c(C2CCCC2)[nH]c2ncccc12	9.38%
Cc1ncc2c(n1)CN(Cc1nc(-c3ccco3)oc1C)CC2	-38.3%
CNC(=O)C(C)NC(=O)c1cc(COc2ccc(OC)cc2Cl)[nH]n1 (stereo not given)	-1.41%
FC(F)(F)c1ccnc(N2CCCN(Cc3ccccn3)CC2)n1	-1.31%
CN(Cc1ccccc1-n1cccn1)C[C@@H]1CCCN2CCCC[C@H]12	-9.27%
O=C(CNc1ccc(OC2CCOC2)cc1)NCc1cccs1 (stereo not given)	9.41%
Cc1cnn(C2CN(CCOc3ccccc3C#N)C2)c1	6.15%
CCCc1nnc(N2CCN(C3CCCC3)CC2)o1	3.52%
Cc1ccccc1SCC(=O)N[C@H]1CC[C@H](n2cnnc2)CC1	1.98%
CN(C)C(CNC(=O)c1ccnc(-n2cncn2)c1)c1ccccc1 (stereo not given)	-0.565%
Cc1cccc(C)c1Nc1noc2c1CN(C(=O)c1ccn(C)n1)CC2	15.9%
COc1nsc2nc(C3CCCN3c3ncccn3)ccc12 (stereo not given)	13.7%
Nc1nc(CC(=O)N2CCCC(CCc3cccc(F)c3)C2)cc(=O)[nH]1 (stereo not given)	-9.77%
Cc1nn(CCC(=O)NC2CCCOC2)c(C)c1C (stereo not given)	12.2%
CN1CCc2nc(C3CCCN(S(=O)(=O)c4ccccc4)C3)ncc2C1 (stereo not given)	6.25%

SMILES	Percent Effect
O=C1NCCN2CCN(Cc3ccc(Cl)c(Cl)c3)CC12 (stereo not given)	-0.338%
CCCN1CCN(S(=O)(=O)c2ccccc2OC)[C@H]2CS(=O)(=O)C[C@H]21	2.61%
Cc1cc(C)nc(NC2CC(=O)N(C)C2)n1 (stereo not given)	-3.57%
O=C(CCn1ccnc1)N1CC[C@H](Oc2ccc(F)cc2)[C@@H](O)CC1	20.9%
Cc1cnn(CCCNC(=O)NCCS(=O)(=O)Nc2ccccc2)c1	13.3%
Cc1nc(N)cc(NCc2csc(N(C)C)n2)n1	-14.5%
FC(F)(F)Oc1ccc(CN2CCCC(n3cncn3)C2)cc1 (stereo not given)	3.31%
COc1ncnc(N)c1CNCCc1ccc(-n2cccn2)cc1	6.72%
CC(C)[C@@H]1CN(c2ccc(C(F)(F)F)cn2)C[C@H]1NS(C)(=O)=O	3.23%
CC(C)c1nn(C)c(N(C)C)c1CNCc1ccnc(N(C)C)c1	-12.6%
CCCc1nc(C(=O)NC(COC)c2ccnn2C)cs1 (stereo not given)	-0.17%
COC[C@]1(O)CCN(c2cc(N3CCOCC3)ncn2)CC1(C)C	-1.8%
Cn1cnnc1C1CCN(c2nc3ccccc3o2)CC1	1.68%
COc1nc(C)ccc1CNC(=O)NC(c1ncc(C)s1)C1CC1 (stereo not given)	-2.14%
c1csc(N2CCCN(c3ncnc4sccc34)CC2)n1	21.9%
CC(C)(C)c1n[nH]cc1CNC1CCC(O)CC1 (stereo not given)	-0.675%
CC(C)C(=O)NCCc1nc(-c2ccncc2)n[nH]1	10.7%
Cn1ccnc1-c1cn(CCc2nnc(N)s2)nn1	-14.9%
COC(=O)c1ccoc1CN(C)CC(=O)NC1CC1	-3.6%
Cc1nc(O)cc(CN2C[C@H](NC(=O)C3CCC3)[C@@H](C3CC3)C2)n1	-2.67%

Reference: ChEMBL document CHEMBL3988442, “University of Dundee, Small-Polar-MMV Screening Library” (2021)
